In publication PMC4552634, “A New Set of Chemical Starting Points with Plasmodium falciparum Transmission-Blocking Potential for Antimalarial Drug Discovery” (PLoS ONE, 2015):
Read-outs that look alike come from different tables or passages of the source. In all, about 13,000 compounds went through this assay and about 3,200 (25%) showed an effect of 50% or more. This is one part of the list.

System: P. falciparum stage V gametocytes
Parameters: BacTiter-Glo ATP luminescence viability of purified stage V gametocytes in 384-well plates, per cent inhibition versus DMSO
Conditions: 48 h, 5 µM, inhibitor

Structure (SMILES) | % Inhibition [%] | % Inhibition (% Inhibition) [%]
O=C(CSc1nccn1Cc1ccco1)Nc1cc(C(F)(F)F)ccc1Cl [TCMDC-125134] | 10.58 | –
Cc1ncc([N+](=O)[O-])n1CCOC(=O)NC(NCC1COc2ccccc2O1)C(Cl)(Cl)Cl (centres unmarked) [TCMDC-125611] | 93.51 | –
OC1(c2ccccc2)CCN(Cc2cccc(-c3c[nH]c4nc(NC5CCCC5)ncc34)c2)C1 (stereo not drawn) [TCMDC-133775] | -50.17 | –
COc1ccccc1N1CCN(c2cccc(F)c2C#N)CC1 [TCMDC-124862] | -55.85 | –
COc1ccc(-c2cn3c(C(=O)Nc4ccccc4Cl)c(-c4ccccc4)c4c3n2CCCC4)cc1 [TCMDC-125125] | -39.86 | –
CCn1c(C)cc(C=C2SC(=Nc3ccccc3)NC2=O)c1C [TCMDC-124456] | -43.68 | –
N#Cc1ccc(NC(=Nc2ccccc2Br)N(C2CCCCC2)C2CCCCC2)c(O)c1 [TCMDC-140131] | -34.98 | –
CC(C)(C)c1cc(C(=O)N2CCN(c3ncccc3C(F)(F)F)CC2)n(Cc2ccccc2)n1 [TCMDC-134142] | 2.354 | –
Cc1cc(C(=O)Nc2ccc3c(c2)CCN3C2CCN(Cc3cc(F)cc(F)c3F)C2)no1 (stereo not drawn) [TCMDC-135083] | 0.2789 | –
CS(=O)(=O)Cc1ccc(Nc2nccc(-c3c(-c4cccc(C(=O)Nc5c(F)cccc5F)c4)nn4ccccc34)n2)cc1 [TCMDC-135742] | -95.17 | –
CCCc1ccc(NC(=O)c2cccc(CN3CCCN(Cc4cccc(C#N)c4)CC3)c2)cc1 [TCMDC-135977] | -19.91 | –
CC(C)C(=O)NC(c1ccc(N(C)C)cc1)c1cc(Cl)c2cccnc2c1O (stereo not drawn) [TCMDC-123643] | 90.13 | –
N#Cc1ccc(CN2CCCN(Cc3cccc(NC(=O)c4ccc(Cl)c(Cl)c4)c3)CC2)cc1 [TCMDC-141823] | -56.24 | –
CCN(Cc1cccc2ccccc12)c1ccc2nc(N)nc(N)c2c1 [TCMDC-137765] | -46.6 | –
COc1ccc(N2CCN(CCCCNC(=O)c3ccc(NC(=O)c4ccc(Cl)c(Cl)c4)cc3)CC2)c(OC)c1 [TCMDC-138159] | 58.71 | –
Cn1c(Sc2ncnc3sccc23)nc2ccccc21 [TCMDC-124514] | 74.1 | –
O=C(NCc1ccccc1)NC(CCCN1CCC(Oc2cccc(Cl)c2)CC1)c1ccc(Cl)c(Cl)c1 (stereo not drawn) [TCMDC-141903] | -17.97 | –
CS(=O)(=O)Nc1cccc(-c2cnc3[nH]cc(-c4ccc(CCC(=O)O)cc4)c3c2)c1 [TCMDC-136222] | -32.54 | –
CC(C)CNCc1ccc(-c2cccc(CN(CCN(C)C)C(=O)CCC3CCCC3)c2)cc1 [TCMDC-140553] | 109.4 | –
CC1CN(c2cnn(Cc3cccc(NC(=O)Nc4ccc(-c5ccccc5)cc4)c3)c(=O)c2Cl)CC(C)N1 (centres unmarked) [TCMDC-141935] | -13.22 | –
CC(C)CCn1c(Sc2ccc(C#N)c([N+](=O)[O-])c2)nnc1-c1ccc(Cl)cc1 [TCMDC-135596] | 54.47 | –

Structure (SMILES) | % Inhibition [%] | % Inhibition (% Inhibition) [%]
N#Cc1ccc2c(c1)CCN(CCC1CCC(NC(=O)/C=C/c3cc(Br)cs3)CC1)CC2 (centres unmarked) [TCMDC-139841] | -33.15 | –
CNc1ccc(CNCc2cccc(-c3ccc(-c4nc5c(C)cccc5[nH]4)cc3)c2)cc1 [TCMDC-132979] | -24.36 | –
Cc1cccc2[nH]c(-c3cccc(-c4ccc(NC(=O)CN5CCN(C)CC5)cc4)c3)nc12 [TCMDC-136983] | 81.12 | –
O=C(/C=C/c1ccc(Cl)c(Cl)c1)NCCCCCN1CCC(CCNC(=O)C2(c3ccc(Cl)cc3)CC2)CC1 [TCMDC-140000] | 67.34 | –
CN(Cc1ccncc1)C(Cc1ccccc1)C1CCN(Cc2ccc(O)c(Cl)c2)CC1 (centres unmarked) [TCMDC-124648] | -12.77 | –
CN1CCC(C(=O)Nc2ccc(-c3cccc(-c4nc5ccc(C(F)(F)F)cc5[nH]4)c3)cc2)CC1 [TCMDC-132188] | -24.87 | –
Cc1noc(-c2ccc(N3CCC(C(=O)N4CCN(C(C)C)CC4)CC3)cc2)n1 [TCMDC-136012] | 8.914 | –
O=C(O)C(F)(F)F.OCCN1CCN(Cc2ccc(-c3ccc(-c4nc5ccccc5[nH]4)cc3)cc2)CC1 [TCMDC-133025] | -7.938 | –
CCC(CC(NCCCCNC(=O)c1ccc(NC(=O)c2ccc(Cl)cc2)cc1)c1ccccc1)c1ccccc1OC (centres unmarked) [TCMDC-138579] | – | 48.18
CCn1c(-c2nonc2N)nc2c(-c3cccc(NC(=O)Nc4ccccc4OC)c3)ncc(OCCCN)c21 [TCMDC-136190] | 111.9 | –
Cc1cc2c(cc1C(F)(F)F)N(C(=O)Nc1ccc(C(=O)NC3CCN(Cc4ccccc4)C3)cc1)CC2 (centres unmarked) [TCMDC-139871] | 23.78 | –
CN1CCN(c2ccnc3ccc(NC(=O)Cc4cccc(Cl)c4Cl)cc23)CC1 [TCMDC-139274] | -28.12 | –
COc1ccccc1-c1ccc2nnc(SCC(=O)Nc3ccc4c(c3)OCCO4)n2n1 [TCMDC-124319] | 10.92 | –
Cc1cccc2[nH]c(-c3cccc(-c4ccc(NC(=O)C5CC(=O)Nc6ccccc65)cc4)c3)nc12 (stereo not drawn) [TCMDC-137098] | -77.35 | –
Cc1cccc2[nH]c(-c3cccc(-c4cccc(NC(=O)CC5NC(=O)c6ccccc65)c4)c3)nc12 (stereo not drawn) [TCMDC-137093] | 12.03 | –
CC(Cc1ccc(OCC(=O)NCC2CCN(CCc3cccc(Cl)c3)CC2)cc1)NCCc1cccc(Cl)c1 (centres unmarked) [TCMDC-139834] | 46.25 | –
CC(Cc1ccc(C(=O)Nc2ccc(CC(C)NCCc3cccc(Cl)c3)cc2)cc1)NCCc1ccc(C(F)(F)F)cc1 (centres unmarked) [TCMDC-139790] | 137.5 | –
Clc1ccc2c(NCc3ccc4c(c3)OCO4)ccnc2c1 [TCMDC-125106] | -11.41 | –
COc1ccc(CN(C)CCOc2ccc(NC(=O)c3cccc4c(=O)c5cc(SC)ccc5[nH]c34)cc2)cc1OC [TCMDC-131956] | 28.02 | –
Brc1cc(CNCCCNc2nc3ccccc3[nH]2)sc1Br [TCMDC-139801] | 12.5 | –
